This is an account of results in PubChem BioAssay (NCI).

The nature of assay [1]: NCI Yeast Anticancer Drug Screen. Data for the rad50 strain (AID 155).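 Further: 0% = growth of vehicle-only cultures of the same strain.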 As to conditions: S. cerevisiae rad50 strain growth inhibition, active compounds read high. In outline:
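Relative growth inhibition (compound vs vehicle) was measured in yeast with a defined repair-gene alteration.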

A short description of assay [2]: NCI Yeast Anticancer Drug Screen. Data for the mec2-1 strain (AID 157). To be noted: S. cerevisiae mec2-1 strain, active compounds read high. In outline: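 Yeast mec2-1 mutant treated with compound. Readout: growth inhibition vs vehicle controls.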
Assay [3] can be described thus: NCI Yeast Anticancer Drug Screen. Data for the sgs1 mgt1 strain (AID 161).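 Further: 0% = growth of cultures given vehicle only.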 As to conditions: S. cerevisiae sgs1 mgt1 strain, active compounds read high. The method in brief:
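Test agents were incubated with a DNA-repair-mutant yeast strain. Growth was then read and compared against vehicle-treated controls.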

A short description of assay [4]: NCI Yeast Anticancer Drug Screen. Data for the cln2 rad14 strain (AID 165).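 Further: 0% = growth equal to vehicle treated cultures.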 As to conditions: S. cerevisiae cln2 rad14 strain, active compounds read high. In outline:
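cln2 rad14 yeast strain; compound exposure; growth inhibition read vs vehicle controls.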

A short description of assay [5]: NCI Yeast Anticancer Drug Screen. Data for the bub3 strain (AID 167). As to conditions: S. cerevisiae bub3 mutant strain, active compounds read high. In outline:
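Screening used yeast with an engineered genetic alteration affecting cell cycle control. Compound-exposed cultures were compared with vehicle cultures, and reduced growth was taken as inhibition.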

The nature of assay [6]: NCI Yeast Anticancer Drug Screen. Data for the mlh1 rad18 strain (AID 175). As to conditions: S. cerevisiae mlh1 rad18 strain growth inhibition, active compounds read high. In outline:
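Yeast w/ defined DNA-repair lesions; compound exposure; growth vs vehicle controls → % inhibition.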

The mark [7] stands for this setting: at 5.0 µM (retest, dose inferred, filed as 0.5).
[8] abbreviates: at 50.0 µM (retest, dose inferred, filed as 5.0).

Compounds without any hit were thinned out: in the full panel of roughly 79,000, 15% have a hit. A number with no mark means an inactive call. Calls of active or inactive are those of the source. No stated cut-off is given here; in the data, active means growth inhibition above about 70%; inactive means the rest.

As to `CSC(=S)SC(SC)S(C)(=O)=O` (stereo not given), the growth inhibition is -7% in assay [1] (setting [7]); 0% in assay [1] (setting [8]); 98.5% (active) in assay [1] (at 50.0 µM); -5% in assay [2] (setting [7]); -3% in assay [2] (setting [8]); 99.7% (active) in assay [2] (at 50.0 µM). Further, the growth inhibition was -5% in assay [3] (setting [7]); -16% in assay [3] (setting [8]); 99.3% (active) in assay [3] (at 50.0 µM); 1% in assay [4] (setting [7]); 2% in assay [4] (setting [8]); 99.1% (active) in assay [4] (at 50.0 µM). The growth inhibition was -5% in assay [5] (setting [7]); -11% in assay [5] (setting [8]); 99.5% (active) in assay [5] (at 50.0 µM); -8% in assay [6] (setting [7]); -9% in assay [6] (setting [8]); 99.3% (active) in assay [6] (at 50.0 µM).
For the compound `CC(NNC(=S)N1CC2CCC(CC2)C1)c1nccc2ccccc12` (stereo not given), the growth inhibition was 98% (active) in assay [1] (setting [7]); 96% (active) in assay [1] (setting [8]); 98.7% (active) in assay [1] (at 50.0 µM); 98% (active) in assay [2] (setting [7]); 96% (active) in assay [2] (setting [8]); 99% (active) in assay [2] (at 50.0 µM). Further, the growth inhibition in assay [3] (setting [7]) is 98% (active); in assay [3] (setting [8]), 96% (active); in assay [3] (at 50.0 µM), 99% (active); in assay [4] (setting [7]), 97% (active); in assay [4] (setting [8]) it was 95% (active); in assay [4] (at 50.0 µM) it was 98.3% (active). Besides, the growth inhibition in assay [5] (setting [7]) was 97% (active); in assay [5] (setting [8]), 94% (active); in assay [5] (at 50.0 µM) it was 99% (active); in assay [6] (setting [7]), 98% (active); in assay [6] (setting [8]), 96% (active); in assay [6] (at 50.0 µM), 99.1% (active).
On to `Cc1ccc2c(c1)nc1n2C(N)=Nc2ccccc2S1`, for which the growth inhibition is 14% in assay [1] (setting [7]); 47% in assay [1] (setting [8]); 65.5% in assay [1] (at 50.0 µM); -14% in assay [2] (setting [7]); 28% in assay [2] (setting [8]); 45.3% in assay [2] (at 50.0 µM). The growth inhibition in assay [3] (setting [7]) was -5%; in assay [3] (setting [8]), 45%; in assay [3] (at 50.0 µM), 68.6%; in assay [4] (setting [7]), -10%; in assay [4] (setting [8]), 17%; in assay [4] (at 50.0 µM) it was 37.8%. Also, the growth inhibition in assay [5] (setting [7]) is -16%; in assay [5] (setting [8]) it was 47%; in assay [5] (at 50.0 µM), 75.2% (active); in assay [6] (setting [7]) it was 0%; in assay [6] (setting [8]) it was 40%; in assay [6] (at 50.0 µM), 57.2%.
With `CCCCCCCCCCCCCCC[N+]1(CC)CCCCC1`, the growth inhibition was 99% (active) in assay [1] (setting [7]); 99% (active) in assay [1] (setting [8]); 90.3% (active) in assay [1] (at 50.0 µM); 97% (active) in assay [2] (setting [7]); 99% (active) in assay [2] (setting [8]); 90.8% (active) in assay [2] (at 50.0 µM). Further, the growth inhibition is 99% (active) in assay [3] (setting [7]); 99% (active) in assay [3] (setting [8]); 91.7% (active) in assay [3] (at 50.0 µM); 99% (active) in assay [4] (setting [7]); 99% (active) in assay [4] (setting [8]); 90% (active) in assay [4] (at 50.0 µM). Also, the growth inhibition is 98% (active) in assay [5] (setting [7]); 99% (active) in assay [5] (setting [8]); 90.5% (active) in assay [5] (at 50.0 µM); 98% (active) in assay [6] (setting [7]); 99% (active) in assay [6] (setting [8]); 89.2% (active) in assay [6] (at 50.0 µM).
For the compound `Clc1ccccc1C=Nc1cccc2ccccc12`, the growth inhibition in assay [1] (setting [7]) was -10%; in assay [1] (setting [8]), -24%; in assay [1] (at 50.0 µM), 22.4%; in assay [2] (setting [7]), -14%; in assay [2] (setting [8]), -17%; in assay [2] (at 50.0 µM) it was 32.4%. The growth inhibition was -9% in assay [3] (setting [7]); -1% in assay [3] (setting [8]); 27.1% in assay [3] (at 50.0 µM); 18% in assay [4] (setting [7]); 8% in assay [4] (setting [8]); 13.9% in assay [4] (at 50.0 µM). The growth inhibition was 13% in assay [5] (setting [7]); -3% in assay [5] (setting [8]); 35.8% in assay [5] (at 50.0 µM); -33% in assay [6] (setting [7]); -54% in assay [6] (setting [8]); 23.4% in assay [6] (at 50.0 µM).
For `N#Cc1c(-c2ccc(Cl)cc2)c(C#N)c(=O)n(NS(=O)(=O)c2ccccc2)c1S`, the growth inhibition in assay [1] (setting [7]) was 51%; in assay [1] (setting [8]), 83% (active); in assay [1] (at 50.0 µM) it was 39.6%; in assay [2] (setting [7]), 29%; in assay [2] (setting [8]) it was 78% (active); in assay [2] (at 50.0 µM), 86.2% (active). Also, the growth inhibition in assay [3] (setting [7]) was 30%; in assay [3] (setting [8]), 93% (active); in assay [3] (at 50.0 µM) it was 81.3% (active); in assay [4] (setting [7]) it was 46%; in assay [4] (setting [8]), 63%; in assay [4] (at 50.0 µM), 19.4%. For the same compound, the growth inhibition in assay [5] (setting [7]) is 50%; in assay [5] (setting [8]) it was 88% (active); in assay [5] (at 50.0 µM), 70.8% (active); in assay [6] (setting [7]), 36%; in assay [6] (setting [8]), 71% (active); in assay [6] (at 50.0 µM), 77.5% (active).
For `O=C(N/N=C/c1ccccc1O)c1ccccc1-n1cccc1`, the growth inhibition in assay [1] (setting [7]) was 52%; in assay [1] (setting [8]), 64%; in assay [1] (at 50.0 µM), 53.6%; in assay [2] (setting [7]), 30%; in assay [2] (setting [8]), 53%; in assay [2] (at 50.0 µM), 36.6%. Besides, the growth inhibition was 43% in assay [3] (setting [7]); 81% (active) in assay [3] (setting [8]); 80% (active) in assay [3] (at 50.0 µM); 32% in assay [4] (setting [7]); 49% in assay [4] (setting [8]); 45% in assay [4] (at 50.0 µM). Also, the growth inhibition is 41% in assay [5] (setting [7]); 71% (active) in assay [5] (setting [8]); 62.7% in assay [5] (at 50.0 µM); 59% in assay [6] (setting [7]); 74% (active) in assay [6] (setting [8]); 63.1% in assay [6] (at 50.0 µM).
For `Cn1cc(NC(=O)Nc2cc(C(=O)Nc3cc(C(=O)Nc4cc(S(=O)(=O)O)c5cc(S(=O)(=O)O)cc(S(=O)(=O)O)c5c4)n(C)c3)n(C)c2)cc1C(=O)Nc1cc(C(=O)Nc2cc(S(=O)(=O)O)c3cc(S(=O)(=O)O)cc(S(=O)(=O)O)c3c2)n(C)c1`, the growth inhibition is 35% in assay [1] (setting [7]); 90% (active) in assay [1] (setting [8]); 86% (active) in assay [1] (at 50.0 µM); 20% in assay [2] (setting [7]); 80% (active) in assay [2] (setting [8]); 66.8% in assay [2] (at 50.0 µM). Also, the growth inhibition was 21% in assay [3] (setting [7]); 77% (active) in assay [3] (setting [8]); 64.2% in assay [3] (at 50.0 µM); 32% in assay [4] (setting [7]); 48% in assay [4] (setting [8]); 60.5% in assay [4] (at 50.0 µM). In addition, the growth inhibition in assay [5] (setting [7]) was 30%; in assay [5] (setting [8]), 92% (active); in assay [5] (at 50.0 µM) it was 77.5% (active); in assay [6] (setting [7]), 26%; in assay [6] (setting [8]) it was 83% (active); in assay [6] (at 50.0 µM), 87% (active).
On to `C1=C(c2ccccc2)SC=C(c2ccccc2)S1`, for which the growth inhibition is -5% in assay [1] (setting [7]); -26% in assay [1] (setting [8]); -15.7% in assay [1] (at 50.0 µM); -14% in assay [2] (setting [7]); -16% in assay [2] (setting [8]); 8.75% in assay [2] (at 50.0 µM). The growth inhibition in assay [3] (setting [7]) is -2%; in assay [3] (setting [8]), 40%; in assay [3] (at 50.0 µM) it was -0.9%; in assay [4] (setting [7]), -9%; in assay [4] (setting [8]), -9%; in assay [4] (at 50.0 µM) it was -3.15%. The growth inhibition was 23% in assay [5] (setting [7]); 47% in assay [5] (setting [8]); 83% (active) in assay [5] (at 50.0 µM); -6% in assay [6] (setting [7]); -8% in assay [6] (setting [8]); -5.45% in assay [6] (at 50.0 µM).
Turning to `Cc1ccc2nc(N/N=C/c3cccc(C)n3)cc(C)c2c1`, the growth inhibition in assay [1] (setting [7]) is 8%; in assay [1] (setting [8]), 62%; in assay [1] (at 50.0 µM) it was 89.3% (active); in assay [2] (setting [7]) it was -2%; in assay [2] (setting [8]), 37%; in assay [2] (at 50.0 µM), 21.2%. Moreover, the growth inhibition in assay [3] (setting [7]) is 6%; in assay [3] (setting [8]), 80% (active); in assay [3] (at 50.0 µM), 89.8% (active); in assay [4] (setting [7]), -8%; in assay [4] (setting [8]) it was 61%; in assay [4] (at 50.0 µM), 74.9% (active). The growth inhibition in assay [5] (setting [7]) is -11%; in assay [5] (setting [8]), 57%; in assay [5] (at 50.0 µM) it was 73.1% (active); in assay [6] (setting [7]), 4%; in assay [6] (setting [8]) it was 64%; in assay [6] (at 50.0 µM) it was 84.3% (active).
